From PubChem BioAssay AID602393 (Broad Institute, 2012) come the findings set out here.

The whole screen tested about 350,000 compounds, of which about 7,000 (2%) were called active. Shown is part of a subset that was picked to be rich in actives. A number with no mark means an inactive call. Cut-off read from the data, not from the text of the source: active = activation above about 40%; inconclusive = no clear call, values can overlap the other calls; inactive = below that.

This assay is described as follows: Bmi1 luciferase reporter increase in mESCs, primary screen, esBAF inhibitor project, mouse ES cells, Bmi1 luciferase knock-in, single point (AID 602393).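 Note: 0% = median of the plate's neutral control wells and 100% = double that signal; a rise in the Bmi1 reporter signal indicates esBAF inhibition.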 The following applies: 24 h, at 12.5 µM, stronger effect = higher value, 100% = twice the neutral-well signal. A general note: Reporter assays use an easily measured gene product as a stand-in for the process of interest.
Regarding `C[C@H](CO)N1C[C@H](C)[C@H](CN(C)C(=O)CCC(F)(F)F)OCCCC[C@H](C)Oc2ccc(NS(=O)(=O)c3ccc(F)cc3)cc2C1=O`, the reporter increase was -0.446%.

`Cc1cc(/C=C2/SC(=O)N(CC(=O)N3CCCC3)C2=O)c(C)n1C`: the reporter increase is 0.583%.

On to `CCOC(=O)c1cn(CC(=O)Nc2ccc(C(C)C)cc2)nn1`, for which the reporter increase is -4.55%.

With `CCOC(=O)c1c(C)nc2c(c1C)c(=O)oc1ccccc12`, the reporter increase is 43.1% (active).

Turning to `C[C@@H]1CN([C@H](C)CO)C(=O)c2cc(NC(=O)Cc3ccccc3)ccc2O[C@@H](C)CCCCO[C@H]1CN(C)C(=O)Cc1ccccc1`, the reporter increase was 4.79%.

In the case of `Cc1nn(CCOc2ccccc2)c(=O)n1-c1ccccc1F`, the reporter increase is 49.4% (active).

As for `Cc1ccc(CNC(=O)C(=O)c2cn(CC(=O)N3CCOCC3)c3ccccc23)cc1`, the reporter increase is 20.4%.

Consider `COc1ccc(S(=O)(=O)Nc2ccc3c(c2)CC(=O)N([C@H](C)CO)C[C@H](C)[C@@H](CN(C)C)O3)cc1`, for which the reporter increase is -3.65%.

For the compound `Cc1nnc(NC(=O)c2ccc3nccnc3c2)s1`, the reporter increase was 16.2%.

As to `CCOC(=O)C1=C(c2ccccc2)O/C(=C(/C(=O)OC)C(F)(F)F)S1`, the reporter increase was -7.41%.

In the case of `C[C@H](CO)N1C[C@H](C)[C@@H](CN(C)C(=O)Nc2ccc3c(c2)OCO3)OCCCC[C@H](C)Oc2ccc(NC(=O)Nc3ccc4c(c3)OCO4)cc2C1=O`, the reporter increase is 45% (active).

Take `O=C(C[C@H]1C=C[C@@H](NS(=O)(=O)c2ccc(F)cc2)[C@@H](CO)O1)NC1CCC1`: the reporter increase is -2.06%.

Turning to `O=C(c1cccnc1)N1C[C@H]2[C@@H](c3ccccc31)[C@H](CO)N2C(=O)C1CCCCC1`, the reporter increase was -4.74%.

With `Cc1cccc(S(=O)(=O)N[C@H]2CC[C@@H](CCNS(=O)(=O)c3ccccc3F)O[C@H]2CO)c1`, the reporter increase was -0.839%.

For the compound `CC(OC(=O)c1cc2ccccc2[nH]1)C(=O)N(C)c1ccccc1` (stereo not drawn), the reporter increase is 7.66%.

For `O=C(NCCCn1ccnc1)c1ccccc1F`, the reporter increase was -2.18%.

On to `Cc1cc(NC(=O)COc2ccccc2C#N)no1`, for which the reporter increase was 70% (active).

In the case of `Oc1[nH]c2ccc(Br)cc2c1N=Nc1nn[nH]n1`, the reporter increase was 6.07%.

In the case of `CCn1c(SCC(=O)c2ccc(Cl)s2)nnc1-c1cccs1`, the reporter increase was 46% (active).

For `C[C@H](O)C#Cc1cnc2c(c1)C(=O)N([C@H](C)CO)C[C@H](C)[C@H](CN(C)C(=O)c1ccc(F)cc1)O2`, the reporter increase was 0.158%.

`CCOc1ccc(-n2c(SCC(=O)OC)nc3sc4c(c3c2=O)CCN(C)C4)cc1`: the reporter increase was 4.82%.

For `CC(C)(C)C1CCC(=NNC(=O)c2cc(-c3ccccc3)n[nH]2)CC1` (stereo not drawn), the reporter increase was -0.812%.

Regarding `COC(=O)CNC(=O)c1ccccc1[N+](=O)[O-]`, the reporter increase is -1.18%.

`CO[C@@H](CN(C)S(=O)(=O)c1cccc(Cl)c1)[C@H](C)CN([C@H](C)CO)S(=O)(=O)c1cccc(Cl)c1`: the reporter increase was 6.95%.

Consider `O=C(c1ccccc1)N1C[C@@H]2[C@H](c3ccccc31)[C@@H](CO)N2Cc1cc(F)ccc1F`, for which the reporter increase was -1.5%.

`C[C@H](NC(=O)C[C@@H]1CC[C@@H]2[C@H](COC[C@@H](O)CN2C(=O)Nc2cc(Cl)cc(Cl)c2)O1)c1ccccc1`: the reporter increase is -3.61%.

Take `COCn1c(COc2ccccc2)nc2ccccc21`: the reporter increase was 80.5% (active).

As for `Cc1ccccc1S(=O)(=O)NCC[C@@H]1CC[C@H](NC(=O)C2CCC2)[C@@H](CO)O1`, the reporter increase is -0.558%.

Turning to `COc1ccccc1-c1cccc(-c2nc(C(=O)N3CCN(C)CC3)cc3c2[C@H](CCO)N([S@@](=O)C(C)(C)C)C3)c1`, the reporter increase is -0.462%.

Regarding `Cc1ccc(/C=N/NC(=O)Cn2nc(C)c(Br)c2C)o1`, the reporter increase was -0.989%.

In the case of `O=C(C[C@H]1CC[C@H]2[C@@H](COC[C@@H](O)CN2C(=O)c2ccc3c(c2)OCO3)O1)NC1Cc2ccccc2C1`, the reporter increase is -0.266%.

Take `O=C(CSCc1cccs1)N1CCCC1`: the reporter increase was 33.4%.

For `C[C@@H]1CN([C@H](C)CO)C(=O)Cc2cc(NS(=O)(=O)c3ccc(Cl)cc3)ccc2O[C@@H]1CN(C)C`, the reporter increase is -0.489%.

With `O=C(COC(=O)c1ccc(O)cc1O)c1ccc2c(c1)OCCO2`, the reporter increase is 90.2% (active).

For the compound `C[C@H](CO)N1C[C@H](C)[C@H](CN(C)Cc2ccncc2)Oc2ccc(N(C)C)cc2C1=O`, the reporter increase was -1.91%.

`C[C@H](CO)N1C[C@H](C)[C@H](CN(C)C(=O)NC2CCCCC2)OCCCC[C@H](C)Oc2ccc(NC(=O)Nc3ccc4c(c3)OCO4)cc2C1=O`: the reporter increase was 55.8% (active).

Take `CO[C@@H]1CN(C)C(=O)c2cc(NS(=O)(=O)CC(F)(F)F)ccc2OC[C@H](C)N(Cc2ccccn2)C[C@@H]1C`: the reporter increase was 0.135%.

As to `CCOC(=O)C1(CCOc2ccccc2)CCN(Cc2cc(OC)cc(OC)c2)CC1`, the reporter increase is -7.06%.

For the compound `C[C@@H]1CN([C@H](C)CO)C(=O)c2cc(-c3cccc(F)c3)cnc2O[C@@H]1CN(C)C`, the reporter increase is -2.09%.

Turning to `CCOC(=O)C1(Cc2cccc(OC)c2)CCCN(C(=O)CCSC)C1` (stereo not drawn), the reporter increase is 51.6% (active).

For the compound `O=C(Cc1ccncc1)NCC[C@@H]1CC[C@H](NC(=O)Nc2ccc(Cl)cc2)[C@@H](CO)O1`, the reporter increase is -1.9%.

As for `Cc1ccccc1NC(=S)NC(=O)Cc1ccc(Cl)cc1`, the reporter increase is 5.51%.

With `Cc1ccc(NC(=O)c2ccc(Oc3ncccn3)cc2)cc1`, the reporter increase is 34%.
